Screening data: PubChem BioAssay, several laboratories
In the library only some 1.2% were active in any assay of this set; here they are far more common.
NCOA1 inh: human NCOA1 inhibition; inhibition, % at 3.6 µM; HEK293 GAL4-SRC1 luciferase reporter, luminescence; Q15788; 360,000 tested, 0.12% active;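 active means inhibition above the campaign mean plus 3 SD, with each screening campaign given its own cutoff, cut at about 60% in these data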
NCOA2 inhibitor: human SRC2 (NCOA2) inhibition | Q15596 | HEK293 GAL4-SRC2 luciferase reporter, luminescence | inhibition, % at 9 µM | 370,000 tested, 0.17% active;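 active means inhibition above the mean inhibition of all tested compounds plus 3 SD, set per campaign, cut at about 52% in these data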
SRC3 inh: inhibits human SRC3 coactivator. 360,000 tested, 0.17% active. HEK293 GAL4-SRC3 luciferase reporter, luminescence. Q9Y6Q9. inhibition, % at 3.6 µM;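 active means inhibition above a per-campaign cutoff, the mean of all compounds plus 3 SD, cut at about 60% in these data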;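 further: higher means less SRC3-driven luciferase light from the GAL4 reporter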
NR5A2 inv ag: inverse agonists of human LRH-1 (NR5A2). AID 602396. O00482. inhibition, % at 3.6 µM. HEK293T StAR-luciferase reporter, LRH-1 transfected, 24 h. 360,000 tested, 0.13% active;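 active means inhibition above the mean inhibition of all tested compounds plus 3 SD, cut at about 73% in these data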
NR2F2 inh: NR2F2 (human) inhibition, primary screen; P24468; HEK293T NGFI-A luciferase reporter, luminescence; inhibition, % at 8.6 µM; 370,000 tested, 0.7% active; AID 686940;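 active means inhibition above a per-plate cutoff, mean inhibition of test wells between control levels plus 3 SD, cut at about 38% in these data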;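 further: cells cotransfected with COUP-TFII expression vector driving the NGFI-A reporter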
Target sequence (P24468 whole entry, looked up): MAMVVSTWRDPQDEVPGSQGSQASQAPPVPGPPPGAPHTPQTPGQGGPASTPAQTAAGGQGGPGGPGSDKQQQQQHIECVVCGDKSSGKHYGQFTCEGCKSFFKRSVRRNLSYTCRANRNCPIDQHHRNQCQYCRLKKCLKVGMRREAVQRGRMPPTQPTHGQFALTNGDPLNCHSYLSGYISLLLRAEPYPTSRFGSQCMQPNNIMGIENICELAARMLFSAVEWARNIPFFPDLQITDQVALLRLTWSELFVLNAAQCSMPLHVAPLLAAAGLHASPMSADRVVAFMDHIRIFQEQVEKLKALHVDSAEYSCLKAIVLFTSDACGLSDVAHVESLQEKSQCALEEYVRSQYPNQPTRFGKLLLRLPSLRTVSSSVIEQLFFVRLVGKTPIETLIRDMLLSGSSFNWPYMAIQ
Efflux pump mplx: inhibitors of Candida antifungal efflux pumps expressed in yeast | S. cerevisiae Candida pump triplex, Nile Red efflux | inhibition, % at 10 µM | 330,000 tested, 0.44% active | AID 485275;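 active means plate passing quality check with inhibition over a set limit, or well fluorescence over plate mean plus 4 SD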;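 further: Nile Red retained in pooled yeast measured as flow cytometry median fluorescence; higher means more Nile Red kept so more efflux inhibition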
VP16 Luc counter: counter-screen for COUP-TFII antagonists: inhibitors of VP16 | shares compounds with NR2F2 inh | HEK293 Gal4-VP16 luciferase reporter, luminescence | inhibition, % at 8.5 µM | 2,500 tested, 25% active; in the data active means inhibition above about 13%
NR2F2 inh conf: COUP-TFII (NR2F2) inhibition, confirmation assay; shares compounds with NR2F2 inh; HEK293 NGFI-A luciferase reporter, luminescence; inhibition, % at 8.5 µM; 2,500 tested, 45% active; AID 687008;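 active means mean inhibition over three repeats above a set limit taken from the earlier primary screen, cut at about 38% in these data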
Large screens that a line does not name were inactive (follow-up assays come after a bar, where shown).

O=C(Nc1ccc(Oc2cccnc2)cc1)C1CCN(Cc2cccc(Cl)c2)CC1	NR2F2 inh 38 | VP16 Luc counter 13 | NR2F2 inh conf inactive
CCC1(c2ccccc2)NC(=O)N(CC(=O)N2CCN(S(=O)(=O)c3ccccc3)CC2)C1=O (centres undefined)	none
CN(C(=O)c1cccc(NC(=O)Cc2ccc(NC(=O)C3CCCN(C(=O)CCc4ccccc4)C3)cc2)c1)C1CCCC1 (centres undefined)	NR2F2 inh 57.8 (no result: Efflux pump mplx) | VP16 Luc counter inactive | NR2F2 inh conf 50.7
CCCSc1nnc2nc(C)cc(C)n12	none
CC1=NNC(=O)C1Cc1ccccc1 (centres undefined)	none
Nc1c(S(=O)(=O)c2cccs2)c2nc3ccccc3nc2n1Cc1ccccc1	none
Cc1ccc2nc(NC(=O)c3cc(-c4ccco4)nc4ccccc34)sc2c1	none
CCCn1c(C)cc(C(=O)CN2C(=O)c3ccccc3S2(=O)=O)c1C	NCOA1 inh 75, NCOA2 inhibitor 82, SRC3 inh 73, NR5A2 inv ag 81, NR2F2 inh 85 (no result: Efflux pump mplx) | VP16 Luc counter 77 | NR2F2 inh conf 91
COc1cc(-c2nnc(-c3cc(OC)c(OC)c(OC)c3)o2)cc(OC)c1OC	none
COc1cccc(N/C=C/C(=O)c2ccc(Cl)cc2)c1	none
COc1ccc(C(=O)CN2C(=O)c3ccccc3S2(=O)=O)cc1	NCOA2 inhibitor 81, NR2F2 inh 91 | VP16 Luc counter 52 | NR2F2 inh conf 77
C=CCN1CCN(C(=O)c2oc3ccccc3c2C)CC1	none
O=C(Nc1nnc([C@H]2C[C@H](O)[C@@H](CO)O2)s1)c1ccccc1F	none (no result: Efflux pump mplx)
COc1ccc(Cc2noc(CN3CCN(c4ccc(Cl)cn4)CC3)n2)cc1OC	NR2F2 inh 41 | VP16 Luc counter inactive | NR2F2 inh conf inactive
CCCCCn1c(=O)[nH]c2cc(C(=O)N3CCN(Cc4ccc5c(c4)OCO5)CC3)ccc2c1=O	NR2F2 inh 58.2 | VP16 Luc counter inactive | NR2F2 inh conf 64.4
COc1ccccc1CCNC(=O)C(=O)NCC1OCCN1S(=O)(=O)c1ccc(Br)cc1 (centres undefined)	none
CC1(C)SC2C(C(=O)O)N=C(Cc3ccccc3)N2C1C(=O)O (centres undefined)	none (no result: Efflux pump mplx)
COc1ccc(C(=O)OCCN2CCN(C3CN(Cc4cn(Cc5cccc(C)c5)nn4)S(=O)(=O)C3)CC2)cc1OC (centres undefined)	NR2F2 inh 46.6 (no result: NCOA1 inh, SRC3 inh, NR5A2 inv ag, Efflux pump mplx) | VP16 Luc counter inactive | NR2F2 inh conf inactive
S=C(NCCc1ccccc1)Nc1cccc2cnccc12	NR2F2 inh 67 | VP16 Luc counter inactive | NR2F2 inh conf 61
O=C(NCc1cccnc1)C1CCC(c2ccc(Cl)cc2)CC1 (centres undefined)	NR2F2 inh 40.5 | VP16 Luc counter inactive | NR2F2 inh conf 55.4
Cc1ccc2nc(SCC(=O)NC3CCCc4ccccc43)[nH]c2c1 (centres undefined)	none
O=C(Cc1c[nH]c2ccccc12)Nc1ccc(Nc2cccnc2)cc1	none (no result: NCOA1 inh, SRC3 inh, NR5A2 inv ag, Efflux pump mplx)
O=C1c2ccccc2C(=O)c2c(Nc3ccc(CCO)cc3)ccc(O)c21	none
CCC(N=c1cc(-c2ccc(OC)cc2)oc2ccc(C)cc12)C(=O)O (centres undefined)	none
O=C(Nc1ccccc1C(=O)O)c1cccc(NC(=O)c2ccco2)c1	none
Cc1ccc(CN2CCCCC(NC(=O)c3ccc(COc4ccccc4)cc3)C2=O)cc1 (centres undefined)	NR2F2 inh 50.8 (no result: NCOA1 inh, SRC3 inh, NR5A2 inv ag, Efflux pump mplx) | VP16 Luc counter inactive | NR2F2 inh conf inactive
O=C(NC(=S)N1CCCc2ccccc21)c1ccc(Br)cc1	none
CCN(CC)S(=O)(=O)c1cc(NC(=O)c2ccc(-n3cncn3)c([N+](=O)[O-])c2)ccc1C	NR2F2 inh 54.0 | VP16 Luc counter inactive | NR2F2 inh conf inactive
O=C(Nc1ccc(Cc2ccncc2)cc1)c1ccc(S(=O)(=O)N2CCOCC2)cc1	NR2F2 inh 41.4 | VP16 Luc counter inactive | NR2F2 inh conf inactive
Nc1ncnc2c(C3OC(CO)C(O)C3O)c[nH]c12 (centres undefined)	NCOA1 inh 94.2, NCOA2 inhibitor 69.5, SRC3 inh 94.0, NR5A2 inv ag 99.5, NR2F2 inh 81.8 (no result: Efflux pump mplx) | VP16 Luc counter 48.9 | NR2F2 inh conf 80.6
CC[C@]12c3[nH]c4ccccc4c3CCN1C(=O)C(CC(=O)NCCc1ccccn1)C[C@@H]2C(=O)N1CCN(C(=O)C2CC2)CC1 (some centres undefined)	none
COc1ccc(NC(=O)C2Cc3c(-c4ccccc4Oc4ccccc4)ccnc3O2)cc1OC (centres undefined)	NR2F2 inh 64.4 (no result: Efflux pump mplx) | VP16 Luc counter inactive | NR2F2 inh conf inactive
COc1ccc(/C=C/c2nc3ccccc3c(=O)o2)cc1	NCOA2 inhibitor 77.1, NR2F2 inh 78.9 | VP16 Luc counter inactive | NR2F2 inh conf inactive
CCCCOc1ccc(C(=O)NC2CCCCN(Cc3ccc(C)cc3)C2=O)cc1 (centres undefined)	NR2F2 inh 39.5 (no result: NCOA1 inh, SRC3 inh, NR5A2 inv ag, Efflux pump mplx) | VP16 Luc counter inactive | NR2F2 inh conf inactive
CCc1c(-c2ccccc2F)ncn1Cc1cccc(-c2ccccc2)c1	NR2F2 inh 43.9 (no result: NCOA1 inh, SRC3 inh, Efflux pump mplx) | VP16 Luc counter inactive | NR2F2 inh conf inactive
Cc1cc(C)n(-c2ccc(C(=O)Nc3ccc(C)c(S(=O)(=O)N(C)C)c3)cc2)n1	NR2F2 inh 48.4 | VP16 Luc counter inactive | NR2F2 inh conf inactive
Cc1cc(C)n(-c2ccc(C(=O)Nc3cccc(S(=O)(=O)N(C)C)c3)cc2)n1	NR2F2 inh 42.7 | VP16 Luc counter 14.1 | NR2F2 inh conf 38.7
Cc1cnc(NC(=O)c2ccc3c(c2)OCCO3)s1	NCOA2 inhibitor 67.5, NR2F2 inh 45.8 | VP16 Luc counter inactive | NR2F2 inh conf inactive
Cc1cc(C)n(Cc2ccc(NC(=O)c3ccc(COc4ccccc4Br)cc3)cc2)n1	NR2F2 inh 63.4 | VP16 Luc counter inactive | NR2F2 inh conf inactive
C/C(=C\C(=O)c1ccccc1)NNC(=O)c1ccc(Cl)cc1	none
c1ccc(C(Cc2nc(-c3ccncc3)no2)c2ccccc2)cc1	NR2F2 inh 56 | VP16 Luc counter inactive | NR2F2 inh conf 41
NNc1ncnc2scc(-c3ccc(Cl)cc3)c12	none
CN(C)CC1CCC/C(=C\c2ccc(OC(=O)/C=C/c3ccccc3)cc2)C1=O (centres undefined)	none (no result: Efflux pump mplx)
Cc1nc2cc(N3CCCCC3)c(NC(=O)c3ccncc3)cc2c(=O)n1Cc1ccc(Cl)cc1	none (no result: NCOA1 inh, NCOA2 inhibitor, SRC3 inh, NR5A2 inv ag, NR2F2 inh)
CCCCNC(=S)Nc1cccc2cnccc12	none
O=C(CCCC(=O)c1ccccc1)NCCc1ccccc1F	none
CSc1nc2nc3c(cc2c(=O)n1-c1ccccc1C)CCCC3	NR2F2 inh 41.5 | VP16 Luc counter inactive | NR2F2 inh conf inactive
C[C@H]1[C@@H](NCC2CCCCC2)CC[C@@]23CCCN2C(=O)CCC[C@@H]13	none (no result: NCOA1 inh, NCOA2 inhibitor, SRC3 inh, NR5A2 inv ag, Efflux pump mplx)
